From PubChem BioAssay (EPA / NIEHS)
Active and inactive are the calls of the source. How the source made its calls: active means hit-call score of the fitted dose curve at least 0.9, where 1 is the maximum; inactive means score below 0.9.

Assays:
[1] = biological target: Transcription factor E2F1 (Homo sapiens) (UniProt Q01094); assay: ATG_E2F_CIS: Attagene CIS-FACTORIAL HepG2 Assay for human E2F Transcription Factor 1 (AID 2282935); conditions: HepG2 Attagene cis-reporter, E2F reporter RNA transcripts; actives raise or lower the signal
Sequence of Transcription factor E2F1 (Homo sapiens) (Q01094 whole entry, looked up): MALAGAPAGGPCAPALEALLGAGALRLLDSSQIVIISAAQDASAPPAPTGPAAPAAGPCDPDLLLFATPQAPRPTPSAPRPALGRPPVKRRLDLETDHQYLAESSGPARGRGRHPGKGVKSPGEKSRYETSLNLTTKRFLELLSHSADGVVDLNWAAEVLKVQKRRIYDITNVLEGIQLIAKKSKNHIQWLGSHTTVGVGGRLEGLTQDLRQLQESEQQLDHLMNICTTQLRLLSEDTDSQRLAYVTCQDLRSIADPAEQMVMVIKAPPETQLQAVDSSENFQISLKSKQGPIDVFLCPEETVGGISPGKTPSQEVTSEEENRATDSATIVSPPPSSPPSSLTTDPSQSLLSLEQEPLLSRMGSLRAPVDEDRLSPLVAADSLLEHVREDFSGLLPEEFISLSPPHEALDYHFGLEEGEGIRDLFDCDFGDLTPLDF
Outline: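 Transient MRTU transfection of HepG2; 24 h compound exposure; RNA → oligo(dT) RT → PCR → FAM label → HpaI cut → CE fluorescence. Gain/loss of signal fit against DMSO.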

[2] = ATG_E_Box_CIS: Attagene CIS-FACTORIAL HepG2 Assay for human Enhancer Box (E-box) (AID 2282936); conditions: HepG2 E-box cis-reporter transcription, actives raise or lower the signal
Outline: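 Transiently transfected HepG2, endogenous TF-driven reporters, 24 h dosing. Readout: RT-PCR plus capillary electrophoresis of fluorescent reporter fragments. Gain or loss of signal fitted bidirectionally against DMSO baseline.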

[3] = ATG_M_61_CIS: Attagene CIS-FACTORIAL HepG2 Assay for M61 Transcription Factor (Internal Marker) (AID 2282937); conditions: HepG2 Attagene CIS-FACTORIAL M61 internal marker reporter; actives raise or lower the signal
Outline: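 Using transiently transfected HepG2 liver cells, reporter transcript levels were assessed 24 h post-dosing by RT-PCR and capillary electrophoresis. Changes in either direction were fitted relative to DMSO controls.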

[4] = ATG_EGR_CIS: Attagene CIS-FACTORIAL HepG2 Assay for human Early Growth Response 1 (EGR1) (AID 2282938); conditions: HepG2 Attagene CIS-FACTORIAL EGR reporter mRNA; actives raise or lower the signal
Outline: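 Fluorescent capillary-electrophoresis signal of reporter cDNA fragments serves as read-out. HepG2 cells bear transiently transfected cis-promoter reporter units and are exposed 24 h; gain- or loss-of-signal is fitted against DMSO.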

[5] = ATG_M_19_CIS: Attagene CIS-FACTORIAL HepG2 Assay for M19 Transcription Factor (Internal Marker) (AID 2282939); conditions: HepG2 Attagene CIS-FACTORIAL M19 internal marker reporter; actives raise or lower the signal
Outline: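 Internal marker readout, fitted in both directions against DMSO, from HepG2 cells carrying transfected cis-element reporter constructs; RT-PCR and capillary electrophoresis of reporter mRNA after 24 h exposure.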

[6] = ATG_Ets_CIS: Attagene CIS-FACTORIAL HepG2 Assay for human Erythroblast Transformation Specific (ETS) (AID 2282941); conditions: HepG2 ETS cis-reporter transcription, actives raise or lower the signal
Outline: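 RT-PCR/capillary electrophoresis fluorescence read-out of reporter mRNA; HepG2 transient multi-reporter transfection; 24 h compound exposure; gain or loss of signal fitted bidirectionally relative to DMSO.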

[7] = biological target: Hepatocyte nuclear factor 3-beta (Homo sapiens) (UniProt Q9Y261); assay: ATG_FoxA2_CIS: Attagene CIS-FACTORIAL HepG2 Assay for human Forkhead box A2 (FOXA2) (AID 2282942); conditions: HepG2 cis-reporter transcription factor activity, 24 h; actives raise or lower the signal
Sequence of Hepatocyte nuclear factor 3-beta (Homo sapiens) (Q9Y261 whole entry, looked up, the tested form may be a part): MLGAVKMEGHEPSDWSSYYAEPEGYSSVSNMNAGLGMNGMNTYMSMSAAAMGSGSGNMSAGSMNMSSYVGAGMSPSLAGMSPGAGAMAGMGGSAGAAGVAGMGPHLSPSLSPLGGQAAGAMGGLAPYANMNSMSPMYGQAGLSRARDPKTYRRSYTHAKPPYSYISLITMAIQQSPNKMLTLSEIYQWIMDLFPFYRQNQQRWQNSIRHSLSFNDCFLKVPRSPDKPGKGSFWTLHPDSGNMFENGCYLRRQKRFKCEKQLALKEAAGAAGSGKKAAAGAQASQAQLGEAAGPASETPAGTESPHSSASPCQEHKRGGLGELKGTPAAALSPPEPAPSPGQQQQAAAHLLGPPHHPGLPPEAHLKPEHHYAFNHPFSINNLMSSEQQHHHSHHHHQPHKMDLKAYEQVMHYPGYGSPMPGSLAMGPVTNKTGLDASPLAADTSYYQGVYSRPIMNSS
Outline: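 Fluorescence signal of reporter cDNA fragments, separated by capillary electrophoresis, reflects endogenous transcription factor activity in transfected HepG2 after 24 h. Both increases and decreases fitted against DMSO.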

[8] = ATG_FoxO_CIS: Attagene CIS-FACTORIAL HepG2 Assay for human Forkhead box O (FoxO) (AID 2282943); conditions: HepG2 Attagene cis-reporter, FoxO element, mRNA; actives raise or lower the signal
Outline: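 Read-out: fluorescence of 6-FAM-labelled reporter cDNA fragments resolved by capillary electrophoresis. Transiently transfected HepG2 cells were dosed for 24 h; activity fitted in both directions relative to DMSO controls.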

[9] = ATG_GLI_CIS: Attagene CIS-FACTORIAL HepG2 Assay for human Zinc Finger Protein GLI1 (AID 2282945); conditions: HepG2, Attagene cis-factorial reporter mRNA, GLI element; actives raise or lower the signal
Outline: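 Transiently transfected HepG2 cells report endogenous transcription factor activity via cis-element-driven reporter units. After 24 h compound exposure, reporter mRNA was measured by RT-PCR with capillary electrophoresis; bidirectional fitting against DMSO baseline.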

[10] = biological target: Bile acid receptor (Homo sapiens) (UniProt Q96RI1); assay: ATG_IR1_CIS: Attagene CIS-FACTORIAL HepG2 Assay for human Nuclear Receptor Subfamily 1 Group H Member 4 (NR1H4), IR1 submotif (AID 2282946); conditions: IR1 reporter transcription, actives raise or lower the signal
Sequence of Bile acid receptor (Homo sapiens) (Q96RI1 whole entry, looked up): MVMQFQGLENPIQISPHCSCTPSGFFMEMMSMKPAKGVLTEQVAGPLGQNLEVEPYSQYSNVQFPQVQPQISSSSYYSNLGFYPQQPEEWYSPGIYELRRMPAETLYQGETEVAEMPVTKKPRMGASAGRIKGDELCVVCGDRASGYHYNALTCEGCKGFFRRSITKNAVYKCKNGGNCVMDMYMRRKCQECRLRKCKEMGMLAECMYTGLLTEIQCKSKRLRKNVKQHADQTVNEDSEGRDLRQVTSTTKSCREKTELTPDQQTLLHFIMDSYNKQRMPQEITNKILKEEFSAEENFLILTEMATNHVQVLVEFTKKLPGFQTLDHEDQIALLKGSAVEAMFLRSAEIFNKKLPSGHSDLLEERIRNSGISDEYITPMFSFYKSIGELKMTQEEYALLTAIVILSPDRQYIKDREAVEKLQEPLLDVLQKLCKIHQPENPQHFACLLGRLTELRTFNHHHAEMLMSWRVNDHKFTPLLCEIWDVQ
Outline: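 Fluorescence of capillary-separated, HpaI-digested RT-PCR reporter products gave IR1-element mRNA induction in HepG2 cells 24 h after dosing. Endogenous transcription factors drove the cis-regulated reporters; activity was fitted bidirectionally against DMSO.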

[11] = ATG_GRE_CIS: Attagene CIS-FACTORIAL HepG2 Assay for human Glucocorticoid Response Elements (GRE) (AID 2282947); conditions: HepG2 GRE cis-reporter, Attagene multiplex mRNA; actives raise or lower the signal
Outline: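 Read-out: fluorescent reporter-transcript fragments separated by capillary electrophoresis after RT-PCR. Transiently transfected HepG2 cells carrying cis-element-driven reporter units were dosed for 24 h; gain or loss of signal fitted against DMSO control.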

[12] = ATG_ISRE_CIS: Attagene CIS-FACTORIAL HepG2 Assay for human Interferon Regulatory Factor 1 (IRF1) binding to an Interferon-Stimulated Response Element (ISRE) (AID 2282948); conditions: HepG2 ISRE cis-reporter (Attagene), mRNA transcription readout; actives raise or lower the signal
Outline: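 Read-out: fluorescent RT-PCR products resolved by capillary electrophoresis, reporting endogenous transcription factor activity via ISRE-driven reporter mRNA in transfected HepG2 cells dosed for 24 h; gain or loss fitted relative to DMSO.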

[13] = ATG_M_32_CIS: Attagene CIS-FACTORIAL HepG2 Assay for M32 Transcription Factor (Internal Marker) (AID 2282949); conditions: HepG2 Attagene cis-factorial M32 reporter, mRNA; actives raise or lower the signal;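 further: background control marker of the multiplexed CIS panel rather than a real target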
Outline: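 Transient MRTU transfection of HepG2; 24 h compound treatment; TriZol RNA, oligo(dT) RT, reporter PCR, 6-FAM primer extension, HpaI cut, CE. Gain/loss of signal vs DMSO.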

[14] = ATG_M_06_CIS: Attagene CIS-FACTORIAL HepG2 Assay for M06 Transcription Factor (Internal Marker) (AID 2282950); conditions: HepG2 Attagene CIS-FACTORIAL M06 internal marker reporter; actives raise or lower the signal
Outline: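 Serves as a background control readout. Transfected HepG2 exposed to compounds for 24 h, then reporter transcripts quantified by fluorescent RT-PCR and capillary electrophoresis. Both directions fitted against DMSO baseline.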

[15] = biological target: Hypoxia-inducible factor 1-alpha (Homo sapiens) (UniProt Q16665); assay: ATG_HIF1a_CIS: Attagene CIS-FACTORIAL HepG2 Assay for human Hypoxia Inducible Factor 1 (HIF1A) (AID 2282951); conditions: HepG2 Attagene cis-factorial HIF1a reporter transcription; actives raise or lower the signal
Sequence of Hypoxia-inducible factor 1-alpha (Homo sapiens) (Q16665 whole entry, looked up): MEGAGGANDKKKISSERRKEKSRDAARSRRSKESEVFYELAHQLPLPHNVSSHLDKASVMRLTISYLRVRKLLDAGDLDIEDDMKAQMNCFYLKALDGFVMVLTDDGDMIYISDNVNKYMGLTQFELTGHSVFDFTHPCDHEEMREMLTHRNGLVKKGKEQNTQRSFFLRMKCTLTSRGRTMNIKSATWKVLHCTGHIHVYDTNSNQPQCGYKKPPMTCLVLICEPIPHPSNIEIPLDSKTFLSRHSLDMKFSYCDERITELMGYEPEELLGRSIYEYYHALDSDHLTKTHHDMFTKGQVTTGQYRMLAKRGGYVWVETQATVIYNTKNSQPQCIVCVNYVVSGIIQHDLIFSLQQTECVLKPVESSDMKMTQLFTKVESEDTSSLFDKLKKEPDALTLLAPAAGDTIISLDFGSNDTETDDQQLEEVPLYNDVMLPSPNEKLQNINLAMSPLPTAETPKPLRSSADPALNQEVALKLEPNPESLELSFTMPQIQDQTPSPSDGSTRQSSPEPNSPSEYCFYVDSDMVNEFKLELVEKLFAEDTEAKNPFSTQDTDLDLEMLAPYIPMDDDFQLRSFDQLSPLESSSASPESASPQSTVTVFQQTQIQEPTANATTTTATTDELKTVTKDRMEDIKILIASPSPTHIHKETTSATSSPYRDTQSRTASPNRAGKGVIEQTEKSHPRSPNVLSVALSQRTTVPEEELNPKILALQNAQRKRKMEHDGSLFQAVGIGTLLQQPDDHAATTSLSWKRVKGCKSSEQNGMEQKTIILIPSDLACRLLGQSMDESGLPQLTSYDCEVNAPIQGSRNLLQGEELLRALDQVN
Outline: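 Endogenous-TF cis reporter readout, human HepG2 cells, 24 h incubation; mRNA detected via RT-PCR and capillary electrophoresis fluorescence; DMSO-normalised bidirectional fitting.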

[16] = biological target: Hepatocyte nuclear factor 6 (Homo sapiens) (UniProt Q9UBC0); assay: ATG_HNF6_CIS: Attagene CIS-FACTORIAL HepG2 Assay for human Hepatocyte Nuclear Factor 6 (HNF6) (AID 2282952); conditions: HepG2 Attagene cis-factorial HNF6 reporter transcription; actives raise or lower the signal
Sequence of Hepatocyte nuclear factor 6 (Homo sapiens) (Q9UBC0 whole entry, looked up, the tested form may be a part): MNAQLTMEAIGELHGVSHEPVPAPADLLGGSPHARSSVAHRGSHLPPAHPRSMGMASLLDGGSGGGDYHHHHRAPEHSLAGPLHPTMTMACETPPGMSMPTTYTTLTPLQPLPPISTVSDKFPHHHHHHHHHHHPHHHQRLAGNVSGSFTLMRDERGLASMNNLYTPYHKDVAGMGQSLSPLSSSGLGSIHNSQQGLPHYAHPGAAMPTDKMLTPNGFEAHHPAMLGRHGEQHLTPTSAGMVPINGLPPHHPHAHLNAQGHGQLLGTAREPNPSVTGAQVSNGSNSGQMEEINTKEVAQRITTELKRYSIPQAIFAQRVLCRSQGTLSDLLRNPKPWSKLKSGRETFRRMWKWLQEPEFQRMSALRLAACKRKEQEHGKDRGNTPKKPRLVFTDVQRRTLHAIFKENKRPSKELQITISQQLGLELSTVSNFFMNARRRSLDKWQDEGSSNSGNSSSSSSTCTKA
Outline: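 Readout: fluorescent reporter-transcript fragments resolved by capillary electrophoresis after RT-PCR, reflecting endogenous factor activity in transfected HepG2. Exposure 24 h. Gain or loss of signal fitted bidirectionally against DMSO.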

[17] = biological target: Heat shock factor protein 1 (Homo sapiens) (UniProt Q00613); assay: ATG_HSE_CIS: Attagene CIS-FACTORIAL HepG2 Assay for human Heat Shock Transcription Factor 1 (HSE) (AID 2282953); conditions: HepG2 HSE cis-reporter, Attagene RNA transcription; actives raise or lower the signal
Sequence of Heat shock factor protein 1 (Homo sapiens) (Q00613 whole entry, looked up): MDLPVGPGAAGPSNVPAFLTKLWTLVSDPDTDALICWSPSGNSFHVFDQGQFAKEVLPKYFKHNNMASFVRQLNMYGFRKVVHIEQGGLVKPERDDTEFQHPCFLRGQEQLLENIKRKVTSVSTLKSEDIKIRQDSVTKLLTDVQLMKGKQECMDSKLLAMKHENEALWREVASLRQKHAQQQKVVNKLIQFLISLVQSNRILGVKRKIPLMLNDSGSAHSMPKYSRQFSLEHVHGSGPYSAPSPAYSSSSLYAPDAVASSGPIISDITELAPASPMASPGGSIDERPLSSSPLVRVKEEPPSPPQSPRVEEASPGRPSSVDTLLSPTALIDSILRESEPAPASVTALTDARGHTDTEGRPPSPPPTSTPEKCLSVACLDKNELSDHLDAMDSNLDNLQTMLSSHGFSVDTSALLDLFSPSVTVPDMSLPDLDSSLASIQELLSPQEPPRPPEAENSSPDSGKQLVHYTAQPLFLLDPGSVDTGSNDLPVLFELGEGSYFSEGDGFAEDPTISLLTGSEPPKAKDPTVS
Outline: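 Endogenous transcription factor activity in transiently transfected HepG2, read as reporter mRNA by RT-PCR with fluorescent capillary electrophoresis after 24 h. Gain or loss of signal fitted versus DMSO baseline.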

[18] = ATG_MRE_CIS: Attagene CIS-FACTORIAL HepG2 Assay for human Metal Responsive Element (MRE) (AID 2282954); conditions: HepG2 MRE cis-reporter transcription, Attagene multiplex; actives raise or lower the signal
Outline: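 RT-PCR/capillary electrophoresis readout of reporter mRNA, 24 h post-dosing, in HepG2 cells transfected with multiplexed cis-regulated reporter constructs. Gain or loss of signal fitted bidirectionally against DMSO baseline.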

[19] = ATG_ERE_CIS: Attagene CIS-FACTORIAL HepG2 Assay for Estrogen Response Element (ERE) (AID 2282940); conditions: HepG2 ERE cis-reporter, Attagene RNA transcript; actives raise or lower the signal
Outline: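 After 24 h compound treatment, RNA from transfected HepG2 cells was reverse-transcribed, reporter cDNA PCR-amplified, FAM-labelled, HpaI-cut and resolved by capillary electrophoresis. ERE-driven cis reporter transcripts reflect endogenous factors; gain or loss scored against DMSO.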

[20] = ATG_GATA_CIS: Attagene CIS-FACTORIAL HepG2 Assay for human GATA Binding Protein (AID 2282944); conditions: HepG2 GATA cis-element reporter, Attagene multiplex mRNA; actives raise or lower the signal
Outline: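 Reporter transcripts from a GATA cis-regulated unit, among multiplexed reporters in transfected HepG2 cells, were measured by RT-PCR with capillary electrophoresis after 24 h dosing. Induction or loss scored relative to DMSO.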

Measured: AC50

O=C(O)C(F)(F)OC(F)(F)C(F)(F)OC(F)(F)F
not listed: [19] | [20]
inactive: all other assays above

CCOP(=S)(OCC)SCS(=O)(=O)CC
not listed: [4] | [16]
inactive: all other assays above

O=S(=O)(c1ccc(O)cc1)c1ccc(O)cc1
active: [19] 1.7 µM
not listed: [4] | [16]
inactive: all other assays above

CC(C)(C)c1ccccc1OP(=O)(Oc1ccccc1)Oc1ccccc1
active: [10] 26.5 µM | [12] 50.2 µM
not listed: [4] | [17] | [19]
inactive: all other assays above

O=C(O)C(F)(OC(F)(F)C(F)(F)C(F)(F)F)C(F)(F)F (stereo not drawn)
not listed: [4] | [16]
inactive: all other assays above

Cc1ccc(C(=O)Cl)cc1
not listed: [4]
inactive: all other assays above

ClC(Cl)(Cl)c1ccccc1
active: [19] 45.1 µM
not listed: [4] | [20]
inactive: all other assays above

COC(N)=O
active: [15] 100 µM
not listed: [4]
inactive: all other assays above

CCCN(CCC)c1c([N+](=O)[O-])cc(C(C)C)cc1[N+](=O)[O-]
not listed: [10] | [11] | [19] | [20]
inactive: all other assays above

FC(F)(F)c1ccc(Cl)cc1
not listed: [17] | [19] | [20]
inactive: all other assays above

Cc1cccc(N)c1
not listed: [3] | [4] | [10] | [11] | [16] | [17]
inactive: all other assays above

N#Cc1cc([N+](=O)[O-])ccc1N
not listed: [3] | [4] | [19] | [20]
inactive: all other assays above
